# From PubChem BioAssay (NCATS)
# Inconclusive results are not listed. Values without a mark were called inactive. Activity calls are given as the source filed them. Calls come from the whole dose curve; as a rule, active = well fitted inhibition curve with a large enough effect; inconclusive = small, poorly fitted or top-dose-only effect; inactive = flat fitted curve, though single readings scatter.
# Molecular target: Calcium and integrin-binding protein 1 (Homo sapiens) (UniProt Q99828)
# Assay: Primary qHTS for Identification of Calcium Integrin Binding Protein 1 (CIB1) Competitor (AID 1508620);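 note: GST tagged CIB1 binding a fluorescein labelled alphaIIb integrin peptide tracer; top concentration of the series differs between compounds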
# Details: CIB1-GST / FITC-alphaIIb peptide fluorescence polarization; series mostly up to 114 µM; activity change, negative = inhibition: at the top concentration
# How it was run: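 Fluorescence polarization competition: CIB1-GST (1 uM final) preincubated with compound 15 min at room temperature, then FITC-labeled alphaIIb peptide (100 nM final) added for another 15 min. Polarization read at Ex 480/Em 540.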
# % is set by controls: 0 for no effect and ±100 for the full control effect.
# Chain of Calcium and integrin-binding protein 1 (Homo sapiens) (Q99828 whole entry, looked up): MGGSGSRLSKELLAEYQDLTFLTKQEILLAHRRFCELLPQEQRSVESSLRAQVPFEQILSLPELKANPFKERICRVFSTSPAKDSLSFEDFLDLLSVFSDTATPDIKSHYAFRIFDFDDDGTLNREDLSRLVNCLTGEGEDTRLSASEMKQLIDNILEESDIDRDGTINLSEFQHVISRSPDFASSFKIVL
Compound,"activity change, negative = inhibition",Potency
CC(C)(C)OC(=O)N1CCN(c2ccc(NCc3ccc(-c4ccccc4F)o3)cc2)CC1,2.79%,–
COC(=O)c1ccccc1-c1ccc(/C=c2\sc3nc4cc(Br)cnc4n3c2=O)o1,82.8%,–
COc1ccc(OC)c(C2=Nn3c(nnc3-c3ccccc3OC)SC2)c1,6.28%,–
O=C(Nc1ccccc1)Nc1nc(Nc2cc(F)cc(F)c2)nc(NC2CCCC2)n1,-1.92%,–
CN1CCN(Cc2cc(COCc3ccccc3)c3cccnc3c2O)CC1,-6.17%,–
COc1ccc(CN2C(=O)c3ccccc3NC2c2ccc(OC)c(COc3ccc(NC(C)=O)cc3)c2)cc1 (stereo not given),5.34%,–
O=C(OCC#CCSc1nnc(-c2ccc3ccccc3c2)o1)c1ccsc1,2.86%,–
O=C(Nc1ccc(Oc2ccccc2)cc1)Nc1nnc(-c2ccncc2)s1,1.14%,–
COc1cc(O)c(C(CC(=O)N2C[C@H](C)C[C@H](C)C2)c2ccc3c(c2)OCO3)c(OC)c1 (stereo not given in full),-0.504% [at 228 µM],–
Fc1cccc(CNc2ncnc3ccc(-c4ccoc4)cc23)c1,-3.06%,–
O=c1c2ccccc2nc2sc(Nc3ccc(Oc4ccccc4)cc3)nn12,-3.35%,–
O=C(Nc1ccc(-c2cn[nH]c2)cc1)Nc1nnc(-c2ccncc2)s1,-3.7%,–
Cc1cc(C)nc(NC(=S)N2CCN(c3ccc(C(F)(F)F)cc3[N+](=O)[O-])CC2)c1,-13%,–
O=C1CCc2cc([S+](=O)([O-])NC3CCOCC3)ccc2N1,2.54%,–
Cc1cccc(-n2cnc3cc(C(=O)N4CCCCC4)ccc32)c1,-1.74%,–
Oc1ccc(CNc2nccc3ccccc23)c2cccnc12,0.4%,–
Cc1cc(-c2nnc3n2CCCCC3)c(C)n1-c1cccc(C(F)(F)F)c1,2.31%,–
Cc1ccc(NS(=O)(=O)c2cc3c(cc2NC(C)C)NC(=O)CC3)cc1C,1.13%,–
NC(=O)C1CCN(c2nc(-c3ccccc3[N+](=O)[O-])cs2)CC1,-7.41%,–
CN(C)c1cccc(-c2ncc(F)c(N3CCC(C(N)=O)CC3)n2)c1,3.13%,–

Compound,"activity change, negative = inhibition",Potency
CCOc1ccc(CCNC(=O)c2cc3ccccc3n2Cc2ccc(Cl)c(F)c2)cc1OCC,-0.838%,–
COc1ccc2c(=O)n3nc(Nc4ccc5c(c4)CCC5)sc3nc2c1,0.645%,–
COc1ccc(C2Nc3ccccc3C(=O)N2Cc2ccco2)cc1COc1ccccc1 (stereo not given),–,inactive
O=C(OCc1c(-c2ccccc2)no[n+]1[O-])c1ccccc1,5.33%,–
O=C(/C=C/c1ccccc1Br)NCCc1nc2ccccc2[nH]1,-0.875%,–
Clc1cccc(-c2nc(-c3ccc(-c4nn[nH]n4)cc3)no2)c1,-16.1%,–
Cn1nnnc1Sc1ncnc2scc(-c3cccs3)c12,-5.79%,–
CC(C)N1Cc2ccc(Nc3nn4c(=O)c5ccccc5nc4s3)cc2C1,4.83%,–
COc1ccc(C2Nc3ccccc3C(=O)N2Cc2ccccc2)cc1COc1ccc(C)cc1 (stereo not given),1.29%,–
CCCCNC(=S)NCCCN(Cc1ccc(Cl)c(Cl)c1)c1ccc(Br)cn1,-4.36%,–
Cc1ccc(-c2csc(N3CCC(C(N)=O)CC3)n2)cc1,4.82%,–
O=C(Cc1nnc(CNC(=O)c2ccccc2)o1)Nc1cc(C(F)(F)F)ccc1Cl,1.14%,–
O=C(/C=C/c1ccc2c(c1)OCO2)Nc1cccc([S+](=O)([O-])Nc2ccccc2F)c1,–,inactive
Cc1cc(NC(=S)N2CCN(c3cccc(C(F)(F)F)c3)CC2)nc2ccccc12,0.0159%,–
CCCn1c(C)nc2c(NCCN(CC)CC)nc(C)nc21,8.2%,–
CC(=O)NC(c1ccco1)c1cc(Cl)c2ccc(Cl)nc2c1O (stereo not given),-16.3%,–
Cc1ccc(NS(=O)(=O)c2ccc(N3CCCC3=O)cc2)cc1C,4.41%,–
CC(=O)N1CCN(S(=O)(=O)c2ccc3c(c2)CC(=O)N3)CC1,-1.8% [at 228 µM],–
CC(C)(C)NC(=O)Nc1nnc(-c2ccncc2)s1,-3.34%,–
Cc1ccc(NS(=O)(=O)c2ccc3c(c2)CCC(=O)N3)cc1,2.43%,–
